An excerpt weighted towards active compounds, which were near 12% of everything screened.
Sfp PPTase inh = qHTS Assay for Inhibitors of Bacillus subtilis Sfp phosphopantetheinyl transferase (PPTase); AID 1490, 2009; 4'-phosphopantetheinyl transferase ffp (Bacillus subtilis), Q9F4F7; Biochemical Sfp PPTase activity, qHTS; Potency, µM, for inactives: largest response in the series, negative = inhibition, hits mostly inhibitors; 3.5% of 310,000 active;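 also: the enzyme is Sfp with the accession as filed and its product quenches rhodamine fluorescence; 0% = enzyme reaction without inhibitor and -100% = no enzyme wells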
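Reaction rates are the 30-min fluorescence difference (ex 525, em 598 nm) in wells containing 15 nM Sfp, 5 uM rhodamine-CoA and 12.5 uM BHQ-2-YbbR at pH 7.6 with 10 mM MgCl2.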
G9a block = qHTS Assay for Inhibitors of Histone Lysine Methyltransferase G9a. Histone-lysine N-methyltransferase EHMT2 (Homo sapiens), Q96KQ7. G9a H3K9 monomethylation, AlphaScreen, 2 h. Potency, µM (series often up to 102 µM), inactives show at the highest dose activity, negative = inhibition, hits mostly inhibitors. 8.8% of 350,000 active; also: % is scaled to controls: 0 for no effect and ±100 for the full control effect; nearly all actives have a fitted effect of over 75% in size
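Readings reflect AlphaScreen signal from monomethyl-H3K9 antibody detection. HMT at 20 nM; substrate b-H3K9 500 nM; cofactor SAM 20 uM; 2 h RT reaction; compounds tested as titrations in qHTS with 15 min preincubation.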
HP1b chromo inh = HTS for Inhibitors of HP1-beta Chromodomain Interactions with Methylated Histone Tails; Chromobox protein homolog 1 (Homo sapiens), P83916; AlphaScreen HP1-beta / biotin-H3K9me3 peptide binding; Potency, µM (titrated, usually from 114 µM), without a hit: at the top dose activity change, negative = inhibition, most hits filed as inhibitors; 0.56% of 390,000 active; also: nearly all actives have a fitted effect of over 70% in size
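HP1-beta protein (50 nM final) preincubated 30 min at room temperature with biotinylated H3(1-18)K9me3 peptide (50 nM) in PBS pH 7.4, 0.01% Tween-20, then compound added for 30 min. AlphaScreen streptavidin donor/nickel chelate acceptor beads (10 ug/mL final), 30 min dark, luminescence read.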
BAZ2B block = qHTS Assay for Inhibitors of BAZ2B; Bromodomain adjacent to zinc finger domain protein 2B (Homo sapiens), Q9UIF8; AlphaScreen BAZ2B-H3K14Ac peptide displacement; Potency, µM (top dose mostly 114 µM), for inactives: at the highest dose activity change, negative = inhibition, most hits filed as inhibitors; 4.4% of 360,000 active; AID 504333, 2011; also: % is scaled to controls: 0 for no effect and ±100 for the full control effect; nearly all actives have a fitted effect of over 60% in size
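BAZ2B (50 nM) with biotin-H3(5-23)K14Ac peptide (50 nM) in PBS pH 7.4, 0.01% Tween-20, preformed 30 min, then compound 30 min at room temperature; top concentration 110uM. AlphaScreen streptavidin donor/nickel chelate acceptor beads (10 ug/mL final), 20 min dark, signal read.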
JMJD2A Tudor inh = qHTS Assay for Inhibitors of JMJD2A-Tudor Domain; AlphaScreen JMJD2A-Tudor / H3K4me3 peptide binding; Lysine-specific demethylase 4A (Homo sapiens), O75164; 4.4% of 390,000 active; Potency, µM (highest dose often 114 µM), without a hit: at the highest dose activity change, negative = inhibition, most hits filed as inhibitors; AID 504339, 2011; also: % is scaled to controls: 0 for no effect and ±100 for the full control effect; nearly all actives have a fitted effect of over 50% in size
Target sequence (O75164 whole entry, looked up, the tested form may be a part): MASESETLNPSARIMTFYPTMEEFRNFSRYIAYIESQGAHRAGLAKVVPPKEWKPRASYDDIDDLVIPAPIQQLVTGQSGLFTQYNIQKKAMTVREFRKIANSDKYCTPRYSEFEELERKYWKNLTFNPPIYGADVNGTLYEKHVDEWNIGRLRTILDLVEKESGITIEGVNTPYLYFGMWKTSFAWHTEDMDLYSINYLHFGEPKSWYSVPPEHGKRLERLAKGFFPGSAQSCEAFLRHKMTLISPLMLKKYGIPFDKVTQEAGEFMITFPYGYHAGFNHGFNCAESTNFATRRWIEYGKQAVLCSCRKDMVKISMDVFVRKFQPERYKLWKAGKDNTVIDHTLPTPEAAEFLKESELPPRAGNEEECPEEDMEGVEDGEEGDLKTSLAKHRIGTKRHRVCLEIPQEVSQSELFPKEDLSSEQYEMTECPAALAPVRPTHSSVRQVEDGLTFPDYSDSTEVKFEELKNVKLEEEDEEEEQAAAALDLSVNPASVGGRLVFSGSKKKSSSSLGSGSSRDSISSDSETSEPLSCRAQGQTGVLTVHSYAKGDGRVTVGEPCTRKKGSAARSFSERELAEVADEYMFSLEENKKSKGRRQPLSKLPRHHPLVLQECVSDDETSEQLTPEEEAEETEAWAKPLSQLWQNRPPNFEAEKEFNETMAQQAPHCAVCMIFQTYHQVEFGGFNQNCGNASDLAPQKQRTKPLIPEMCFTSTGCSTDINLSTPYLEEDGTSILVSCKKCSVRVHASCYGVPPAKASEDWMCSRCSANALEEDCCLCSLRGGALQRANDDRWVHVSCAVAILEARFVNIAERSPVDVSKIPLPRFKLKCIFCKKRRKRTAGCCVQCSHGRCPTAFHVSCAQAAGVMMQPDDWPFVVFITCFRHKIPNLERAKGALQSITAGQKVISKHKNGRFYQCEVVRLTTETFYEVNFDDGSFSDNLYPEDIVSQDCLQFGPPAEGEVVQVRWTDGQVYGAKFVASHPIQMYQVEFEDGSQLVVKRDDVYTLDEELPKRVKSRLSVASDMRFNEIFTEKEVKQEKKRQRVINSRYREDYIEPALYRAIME
L3MBTL1 block = qHTS Assay for the Inhibitors of L3MBTL1 | Lethal(3)malignant brain tumor-like protein 1 (Homo sapiens), Q9Y468 | AlphaScreen L3MBTL1–H3K9me1 peptide binding | Potency, µM (titrated, usually from 57.1 µM), without a hit: at the top dose activity, negative = inhibition, actives largely listed as inhibitors | 0.66% of 230,000 active | AID 485360, 2010; also: % is scaled to controls: 0 for no effect and ±100 for the full control effect; nearly all actives have a fitted effect of over 60% in size
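L3MBTL1 (50 nM) pre-complexed 30 min with biotinylated H3(1-15)K9me1 peptide (75 nM), then compounds added for 30 min at room temperature; AlphaScreen streptavidin donor/nickel chelate acceptor beads (10 ug/mL final) read after 30 min dark incubation.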
An asterisk follows results filed as active; u = inconclusive; x = no result given; [ ] = another dose, or the depositor's remark. Calls follow the shape of the dose curve; as a rule, active = well fitted curve in the direction sought with a large enough effect; inconclusive = small, poorly fitted or top-dose-only effect, or another doubt; inactive = no such curve, though single readings can be large; an effect the other way counts as inactive or inconclusive. Potency is read from the fitted curve at half-maximal effect.

SMILES	Sfp PPTase inh	G9a block	HP1b chromo inh	BAZ2B block	JMJD2A Tudor inh	L3MBTL1 block
O=C(O)c1cccc(NC(=S)N/N=C/c2ccccc2OCc2ccc(Br)cc2)c1	-16%	u	u	50µM*	50µM*	-23%
Cn1ccnc1C(=O)c1ccc(NN)c([N+](=O)[O-])c1	-11%	22µM*	-16%	u	-32%	-14%
O=C(COc1ccc2ccccc2c1)Nc1ccc(Cc2ccncc2)cc1	-3%	-10%	61%	u	79µM*	4%
COc1ccc(/C=C2\SC(=S)N(N3C(=O)CCC3=O)C2=O)cc1O	-44%	8.9µM*	-8%	u	-12%	-29%
Cc1ccc(CN2CCN(/N=C/c3sccc3C)CC2)c(C)c1	-15%	45µM*	u	28µM*	22µM*	-15%
CC1(C)CC[C@]2(C(=O)O)CC[C@@]3(C)C(=CCC4[C@@]5(C)CCC(O)C(C)(C)C5CC[C@@]43C)C2C1 (stereo partly specified)	17%	-47%[2.33 µM]	x	x	x	x
Cc1ccc(Cn2c(SCC(C)C)nc3c2c(=O)[nH]c(=O)n3C)cc1	35µM*	u	u	2%	-25%	-1%
COC(=O)c1c(C)c2c(C)cc3ccccn3c-2c1C(=O)OC	-6%	u	u	u	u	x
C#CCSC1=C(C#N)C(c2cccs2)C(C(=O)OCC)=C(C)N1 (stereo unspecified)	28µM*	1%[12.7 µM]	38%	19%	-9%	x
O=C(CCc1ccccc1)Nc1cc(C(=O)O)cc(C(=O)O)c1	8%	-10%	40%	1%	12%	12%
Brc1cccc(Nc2nc(-c3cccnc3)cs2)c1	-6%	x	38%	-1%	-12%	-2%
Oc1cccc2c(NC(=S)Nc3ccc(SC(F)F)cc3)cccc12	u	40µM*	u	45µM*	u	u
Cc1ccc(S(=O)(=O)NC(C(=O)Oc2ccc3c(C(F)(F)F)cc(=O)oc3c2)c2ccccc2)cc1 (stereo unspecified)	-12%	7.1µM*	39%	3%	-9%	10%
Cc1cccc(NC(=S)NN2CCN(C)CC2)c1	-12%	56µM*	37%	-21%	10%	x
Cc1ccc(NC(=O)CSc2cn[nH]n2)cc1	16%	50µM*	37%	3%	-11%	x
COc1ccc(CN2CCN(CCCCOc3ccc(Cl)cc3)CC2)c(OC)c1OC	89µM*	14µM*	u	18µM*	6.3µM*	-7%[11.4 µM]
Cc1cc(OCC(O)CN2CCCC2)ccc1C(C)C (stereo unspecified)	8%	x	22%	9%	-17%	33%
C[C@]12C[C@H](O)CC(CO)(CO)C1[C@H](O)C[C@@]13CC4[C@@H](CC12)[C@@]4(C)C3 (stereo partly specified)	4%	x	x	x	x	x
CC(=O)c1c2c3c(c(Br)ccc3n(C)c1=O)C(=O)c1ccccc1-2	-11%	x	-21%[57 µM]	u	-36%	x
CC(Sc1nnc(NCc2ccccc2)s1)C(=O)Nc1ccc2c(c1)C(=O)c1ccccc1C2=O (stereo unspecified)	-4%	3.2µM*	-16%	u	u	-9%
COc1ccc(CCN(C)CCc2ccc(OC)c(OC)c2)cc1OC	16%	16µM*	28%	x	-14%	x
CCc1ccc2oc(C(=O)Nc3nc(-c4ccc(F)cc4)ns3)c(C)c2c1	x	-21%[59 µM]	49%	-6%	-16%	x
Cn1c2c(c3ccccc31)CCN(CCCCN1CCN(c3ccccc3)CC1)C2=O	x	x	u	x	50µM*	x
COC(=O)C1=COC(C)C2CN3CCc4c([nH]c5ccccc45)C3CC12 (stereo unspecified)	9%	45µM*	-1%	u	u	-2%
NC(CCCCCP(=O)(c1ccccc1)c1ccccc1)C(=O)O (stereo unspecified)	-4%	u	-1%	-18%	10µM*	13%
SMILES	Sfp PPTase inh	G9a block	HP1b chromo inh	BAZ2B block	JMJD2A Tudor inh	L3MBTL1 block
C=CCc1cccc(C2C(C)CCC3C(=O)N4C(Cc5c([nH]c6ccccc56)C4c4cc(OC)c(OC)c(OC)c4)C(=O)N32)c1 (stereo unspecified)	10%	x	x	x	x	x
COc1ccccc1-c1noc(CCC(=O)Nc2ccc(C)cc2C)n1	x	u	18%	-7%	-18%	x
O=C(c1ccccc1)N1CCN(c2ccc(N3CCOCC3)nn2)CC1	x	-6%	16%	-1%	-13%	1%
COC(=O)[C@H]1CN(C(=O)c2ccccc2)C(=O)N1	8%	x	22%	-7%[57.1 µM]	-7%	12%
Clc1ccc(Cl)c(OCCN2CCCC2)c1	4%	50µM*	u	u	32µM*	-1%
Cc1ccc(NC(=O)Cn2c(O)c(N=NC(=O)c3cc([N+](=O)[O-])ccc3O)c3ccccc32)cc1	14%	x	x	u	x	2%
OCCNCCCCOc1cccc(Br)c1	-18%	-19%[59 µM]	47%	3%	-5%	-3%
CCOc1cc(CNc2ccc(OC)cc2)cc(Br)c1OCC(=O)NC(C)(C)C	-15%	u	u	18µM*	22µM*	u
O=[N+]([O-])c1ccc(CSc2nnc(Cc3ccccc3)o2)cc1	-1%	45µM*	14%	-33%	-29%	x
COc1cc(C2/C(=C(\O)c3ccc4c(c3)OCCO4)C(=O)C(=O)N2Cc2ccco2)ccc1O (stereo unspecified)	4%	50µM*	5%	-34%	-29%	x
CC(=O)Nc1ccccc1NS(=O)(=O)c1ccccc1NO	x	x	1%	x	-21%	x
CCC(c1nnnn1Cc1ccco1)N(CCN1CCOCC1)Cc1cc2cc(C)ccc2[nH]c1=O (stereo unspecified)	45µM*	u	29%	4%	-9%	-5%
CN1CCN(c2ccc(NC(=O)COc3cccc4ccccc34)cc2)CC1	-6%	u	-10%	u	u	x
COc1ccc(NC(=O)CON=CC(=O)Nc2ccc(C)cc2)c(OC)c1	x	x	43%	x	-13%	6%
O=C(CNC(=O)OCc1ccccc1)OC(c1ccccc1)c1ccccc1	x	x	42%[57 µM]	x	22%	x
COc1ccc(NC(=O)/C(C#N)=C/c2ccc(-c3ccccc3C(=O)O)o2)cc1	28%	-6%	13%	-21%	-31%	4%
Cn1c(O)c(N=NC(=O)C2COc3ccccc3O2)c2ccccc21 (stereo unspecified)	-3%	1%[12.7 µM]	u	-36%	u	-28%
Cc1nc2nc(CC(=O)O)[nH]n2c(=O)c1[N+](=O)[O-]	-19%	-12%[12.7 µM]	20%	-16%	18µM*	9%
